Unmarked numbers belong to inactive results. For some of these results: Potency and affinity values are given separately. Calls of active or inactive are those of the source. Unless noted, how the calls were made is not given here.

The nature of assay [1]: antimalarial activity against Dd2 strain (AID 2302;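 active means growth inhibition above 50% at the single 2 µM test dose, taken to imply half-maximal potency below 2 µM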;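 further: 0% = DMSO untreated growth and 100% = chloroquine plus artemisinin killed control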). The following applies: P. falciparum Dd2 in RBCs, LDH growth readout, 72 h; at 2 µM; stronger effect = higher value.
A short description of assay [2]: HepG2 cytotoxicity, primary screen, cytotoxicity control for P. falciparum antimalarial project, cell-based, ATP luminescence (AID 2303;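 active means inhibition above 50%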;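 further: 0% = DMSO wells and 100% = digitonin-killed cells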). To be noted: HepG2 viability, 24-48 h, at 10 µM, stronger effect = higher value.
Assay [3] concerns the target L-lactate dehydrogenase (Plasmodium falciparum (isolate CDC / Honduras)) (UniProt Q27743). The assay can be described thus: PfLDH activity inhibition – cell lysate, 3D7 strain, counter-screen for P. falciparum growth inhibition project (AID 2304).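 Further: 0% = vehicle and 100% = reference inhibitor.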 To be noted: P. falciparum 3D7 crude extract, LDH APAD/NBT absorbance; at 2 µM; stronger effect = higher value.
Assay [4] is described as follows: inhibition of 3D7 malaria parasite growth – strain 3D7 (AID 2306).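 Further: 0% = DMSO wells and 100% = chloroquine plus artemisinin control wells.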 To be noted: P. falciparum 3D7 erythrocytic growth, LDH absorbance, 72 h; at 2 µM; stronger effect = higher value.
Assay [5] has as its target Calcium-dependent protein kinase 1 (Plasmodium falciparum (isolate 3D7)) (UniProt P62344). The assay can be described thus: PfCDPK1 kinase inhibitors, biochemical, TCAMS library (AID 1159585; cut-off not given, nearly all actives have IC50 up to about 0.98 µM;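 further: inhibitors leave more ATP so luminescence rises with inhibition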). The following applies: recombinant PfCDPK1, Kinase-Glo ATP depletion luminescence. For orientation: Kinase-Glo measures the ATP left after a reaction by luminescence.
Assay [6] addresses Plasmodium falciparum protein kinase 6 (PK6, PF3D7_1337100) (UniProt Q8IDW1). The assay can be described thus: PfPK6 kinase inhibitors, biochemical, TCAMS library (AID 1159586). To be noted: recombinant PfPK6, Kinase-Glo ATP depletion luminescence.
The target of assay [7] is Protein kinase 7 (PK7), Plasmodium falciparum 3D7 (PF3D7_0213400) (UniProt Q7YTF7). The assay can be described thus: inhibition of Plasmodium PK7 catalytic activity – biochemical, TCAMS antimalarial set, Kinase-Glo luminescence (AID 1159587). To be noted: recombinant PfPK7, Kinase-Glo ATP depletion luminescence.
Sequence of Protein kinase 7 (PK7), Plasmodium falciparum 3D7 (PF3D7_0213400) (Q7YTF7 1-343): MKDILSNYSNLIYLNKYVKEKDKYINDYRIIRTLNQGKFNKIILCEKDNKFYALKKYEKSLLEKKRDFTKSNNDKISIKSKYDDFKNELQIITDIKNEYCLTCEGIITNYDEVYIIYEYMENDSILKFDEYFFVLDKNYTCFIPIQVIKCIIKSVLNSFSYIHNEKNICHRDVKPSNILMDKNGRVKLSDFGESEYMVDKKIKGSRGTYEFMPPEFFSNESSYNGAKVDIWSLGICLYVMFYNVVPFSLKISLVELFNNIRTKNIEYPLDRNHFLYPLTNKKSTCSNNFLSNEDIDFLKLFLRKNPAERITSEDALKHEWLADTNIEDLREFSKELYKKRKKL
Assay [8] concerns the target Calcium-dependent protein kinase 4 (Plasmodium falciparum (isolate 3D7)) (UniProt Q8IBS5). The assay is described as follows: PfCDPK4 kinase inhibitors, biochemical, TCAMS library (AID 1159588; cut-off not given, nearly all actives have IC50 up to about 0.91 µM). The following applies: recombinant PfCDPK4, Kinase-Glo ATP depletion luminescence.

Sequence of Plasmodium falciparum protein kinase 6 (PK6, PF3D7_1337100) (Q8IDW1 1-305): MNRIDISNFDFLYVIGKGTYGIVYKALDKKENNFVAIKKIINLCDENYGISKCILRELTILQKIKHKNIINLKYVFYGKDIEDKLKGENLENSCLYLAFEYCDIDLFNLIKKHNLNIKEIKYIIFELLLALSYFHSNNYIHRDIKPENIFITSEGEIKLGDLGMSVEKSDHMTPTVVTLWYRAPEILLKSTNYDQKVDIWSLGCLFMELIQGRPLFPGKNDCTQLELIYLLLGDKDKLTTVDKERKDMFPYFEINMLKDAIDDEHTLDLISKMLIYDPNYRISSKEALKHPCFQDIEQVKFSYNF
Sequence of Calcium-dependent protein kinase 4 (Plasmodium falciparum (isolate 3D7)) (Q8IBS5 whole entry, looked up): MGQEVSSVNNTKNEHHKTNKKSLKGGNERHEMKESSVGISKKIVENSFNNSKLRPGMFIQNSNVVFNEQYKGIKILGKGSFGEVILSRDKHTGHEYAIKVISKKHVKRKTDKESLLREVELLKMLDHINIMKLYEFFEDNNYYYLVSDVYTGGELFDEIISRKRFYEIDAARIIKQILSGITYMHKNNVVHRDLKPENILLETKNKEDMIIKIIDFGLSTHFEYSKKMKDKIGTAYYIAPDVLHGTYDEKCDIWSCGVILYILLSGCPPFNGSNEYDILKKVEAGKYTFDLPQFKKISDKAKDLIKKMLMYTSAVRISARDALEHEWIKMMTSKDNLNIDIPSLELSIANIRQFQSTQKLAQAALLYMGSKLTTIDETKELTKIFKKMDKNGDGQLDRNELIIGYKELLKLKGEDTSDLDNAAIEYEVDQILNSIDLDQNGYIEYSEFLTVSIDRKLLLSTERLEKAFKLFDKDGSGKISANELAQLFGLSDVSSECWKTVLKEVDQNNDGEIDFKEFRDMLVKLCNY
Sequence of Calcium-dependent protein kinase 1 (Plasmodium falciparum (isolate 3D7)) (P62344 whole entry, looked up): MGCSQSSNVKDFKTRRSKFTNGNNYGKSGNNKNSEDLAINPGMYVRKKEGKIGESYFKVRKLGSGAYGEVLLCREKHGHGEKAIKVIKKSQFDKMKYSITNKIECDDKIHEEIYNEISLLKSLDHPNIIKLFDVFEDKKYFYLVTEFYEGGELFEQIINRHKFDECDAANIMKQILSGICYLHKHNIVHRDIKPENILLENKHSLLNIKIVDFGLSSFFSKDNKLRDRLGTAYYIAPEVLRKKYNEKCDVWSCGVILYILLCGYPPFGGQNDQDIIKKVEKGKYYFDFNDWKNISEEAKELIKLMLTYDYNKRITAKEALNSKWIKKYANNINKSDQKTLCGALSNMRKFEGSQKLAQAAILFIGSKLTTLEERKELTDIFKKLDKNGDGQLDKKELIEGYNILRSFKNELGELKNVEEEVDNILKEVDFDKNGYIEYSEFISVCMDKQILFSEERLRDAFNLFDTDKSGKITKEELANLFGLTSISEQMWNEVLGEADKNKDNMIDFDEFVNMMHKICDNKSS
Sequence of L-lactate dehydrogenase (Plasmodium falciparum (isolate CDC / Honduras)) (Q27743 whole entry, looked up): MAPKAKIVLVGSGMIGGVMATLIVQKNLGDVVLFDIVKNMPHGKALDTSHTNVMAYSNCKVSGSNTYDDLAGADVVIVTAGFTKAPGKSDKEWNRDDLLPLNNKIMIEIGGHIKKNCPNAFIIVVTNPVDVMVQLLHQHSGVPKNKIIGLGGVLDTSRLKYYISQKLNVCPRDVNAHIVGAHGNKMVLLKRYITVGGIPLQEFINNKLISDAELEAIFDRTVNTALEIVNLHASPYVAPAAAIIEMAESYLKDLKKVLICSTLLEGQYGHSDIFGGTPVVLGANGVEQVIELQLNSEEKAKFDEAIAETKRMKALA

Broadly, the inhibition is the drop in the measured response relative to a control, in per cent. For `FC(F)(F)c1ccc2c(NN=Cc3cccc(Cl)c3)ccnc2c1`, the growth inhibition in assay [1] was 59% (active); in assay [4] it was 93% (active). The values for the inhibition in assay [2] and in assay [3] were 7% and -3%, respectively. Besides, the result in assay [5], in assay [6], in assay [7] and in assay [8] was inactive.

For `COc1cccc(C(=O)NCc2n[nH]c(=S)n2-c2ccc(Cl)c(Cl)c2)c1`, the growth inhibition is 100% (active) in assay [1] and 102% (active) in assay [4]. Besides, the inhibition in assay [2] is -1%; in assay [3], 5%. The outcome in assay [5], in assay [6], in assay [7] and in assay [8] was inactive.

With `CC(=O)Nc1ccc(OCCCCN(Cc2ccccc2C(F)(F)F)c2ccc(C#N)c(C(F)(F)F)c2)c(Cl)c1`, the growth inhibition in assay [1] is 71% (active); in assay [4], 98% (active). The inhibition in assay [2] is -1%; in assay [3], -3%. For the same compound, the outcome in assay [5], in assay [6], in assay [7] and in assay [8] was inactive.

For `CCn1cc(-c2cc(C(=O)Nc3ccc(OC)cc3C)c3ccccc3n2)c(C)n1`, the growth inhibition was 100% (active) in assay [1] and 97% (active) in assay [4]. Also, the inhibition in assay [2] is -5%; in assay [3], 2%. For the same compound, the result in assay [5], in assay [6], in assay [7] and in assay [8] was inactive.

Regarding `N=C(N)c1ccc(Oc2ccc(C(=N)N)cc2)cc1`, the values for the growth inhibition in assay [1] and in assay [4] were 85% (active) and 92% (active), respectively. Besides, the inhibition in assay [2] was 18%; in assay [3], -3%. Also, the outcome in assay [5], in assay [6], in assay [7] and in assay [8] was inactive.

Take `CC(C)(C)c1ccc(CN2CCC(NC(=O)c3ccc(-c4cccc(C(F)(F)F)c4)s3)CC2)cc1`: the growth inhibition in assay [1] was 96% (active); in assay [4], 100% (active). Also, the inhibition was 97% (active) in assay [2] and -5% in assay [3]. Moreover, the outcome in assay [5], in assay [6], in assay [7] and in assay [8] was inactive.

In the case of `N#Cc1ccc(N2CCN(Cc3cccc(-c4ccc(-c5nc6ccc(C(F)(F)F)cc6[nH]5)s4)c3)CC2)nc1`, the growth inhibition is 52% (active) in assay [1] and 96% (active) in assay [4]. The inhibition in assay [2] is 31%; in assay [3] it was -4%. Also, the result in assay [5], in assay [6], in assay [7] and in assay [8] was inactive.

As to `CCOC(=O)c1ccc(NC(=O)Nc2cccc(-c3ccc(-c4nc5ccc(F)cc5[nH]4)cc3)c2)cc1`, the growth inhibition in assay [1] is 97% (active); in assay [4], 101% (active). The inhibition in assay [2] is 40%; in assay [3] it was 1%. Also, the outcome in assay [5], in assay [6], in assay [7] and in assay [8] was inactive.

With `COc1ccc(N2CCN(CCCCNC(=O)c3ccc(NC(=O)c4ccc(OC(F)(F)F)cc4)cc3)CC2)c(OC)c1`, the growth inhibition in assay [1] was 90% (active); in assay [4], 101% (active). Also, the inhibition in assay [2] was 36%; in assay [3] it was 5%. Besides, the outcome in assay [5], in assay [6], in assay [7] and in assay [8] was inactive.

Regarding `CC(NC(=O)NC1CCC(CCN2CCCc3ccccc32)CC1)c1cccc2ccccc12` (stereo not given), the growth inhibition in assay [1] is 83% (active); in assay [4], 90% (active). Besides, the inhibition in assay [2] was -4%; in assay [3], -1%. For the same compound, the result in assay [5], in assay [6], in assay [7] and in assay [8] was inactive.

Take `Cc1cc(NN=Cc2ccccc2[N+](=O)[O-])c2ccc(F)cc2n1`: the growth inhibition in assay [1] was 100% (active); in assay [4], 101% (active). Further, the inhibition in assay [2] was 32%; in assay [3], -4%. For the same compound, the outcome in assay [5], in assay [6], in assay [7] and in assay [8] was inactive.

As for `CN(C)CCNC(=O)NC1CN(c2ncnc3cc(-c4ccccc4)sc23)C1`, the figures for the growth inhibition in assay [1] and in assay [4] were 39% and 100% (active), respectively. The inhibition in assay [2] was 7%; in assay [3], 5%. Besides, the result in assay [5], in assay [6], in assay [7] and in assay [8] was inactive.

As for `CN(C)CCCOc1ccc(CCNCc2cccc(Oc3ccc(Cl)cc3)c2)cc1`, the growth inhibition in assay [1] is 26%; in assay [4], 94% (active). The inhibition was 57% (active) in assay [2] and -4% in assay [3]. For the same compound, the outcome in assay [5], in assay [6], in assay [7] and in assay [8] was inactive.

In the case of `CN(C)[C@@H]1C(=O)C(C(N)=O)=C(O)[C@@]2(O)C(=O)C3=C(O)c4c(O)ccc(C#Cc5ccccn5)c4C[C@H]3C[C@@H]12`, the growth inhibition was 75% (active) in assay [1] and 92% (active) in assay [4]. Also, the inhibition in assay [2] was 17%; in assay [3] it was -6%. Further, the outcome in assay [5], in assay [6], in assay [7] and in assay [8] was inactive.

For `CC(=O)c1cccc(NC(=O)NC2CCN(c3ccnc(Nc4ccc(F)cc4)n3)C2)c1` (stereo not given), the results for the growth inhibition in assay [1] and in assay [4] were 94% (active) and 99% (active), respectively. Moreover, the values for the inhibition in assay [2] and in assay [3] were 10% and -2%, respectively. Further, the result in assay [5], in assay [6], in assay [7] and in assay [8] was inactive.

For `CNC(=O)c1ccc2nc(C3CC3)n(CC3CCN(S(=O)(=O)c4cccc(Cl)c4)CC3)c2c1`, the growth inhibition in assay [1] and in assay [4] was 100% (active) throughout. For the same compound, the inhibition in assay [2] was -6%; in assay [3] it was 3%. Besides, the outcome in assay [5], in assay [6], in assay [7] and in assay [8] was inactive.

With `O=C(NCC1CCC(C(=O)NCCc2ccc(Cl)c(Cl)c2)CC1)c1ccc(O)c(-c2ccc(Cl)c(Cl)c2)c1` (stereo not given), the growth inhibition in assay [1] is 12%; in assay [4], 94% (active). Also, the figures for the inhibition in assay [2] and in assay [3] were -5% and -1%, respectively. The outcome in assay [5], in assay [6], in assay [7] and in assay [8] was inactive.

Turning to `Cn1nc(-c2ccccc2F)c2cc(C(=O)Nc3cccnc3)sc21`, the growth inhibition in assay [1] is 82% (active); in assay [4] it was 92% (active). Besides, the inhibition is 5% in assay [2] and 3% in assay [3]. Further, the outcome in assay [5], in assay [6], in assay [7] and in assay [8] was inactive.

`CC(C)(C)NCc1cc(Nc2ccnc3cc(Cl)ccc23)ccc1F`: the values for the growth inhibition in assay [1] and in assay [4] were 100% (active) and 101% (active), respectively. For the same compound, the inhibition in assay [2] was 21%; in assay [3] it was 6%. Besides, the result in assay [5], in assay [6], in assay [7] and in assay [8] was inactive.

For the compound `N#Cc1ccc(CN2CCCN(Cc3cccc(NC(=O)c4ccc(Cl)c(Cl)c4)c3)CC2)cc1`, the growth inhibition was 10% in assay [1] and 95% (active) in assay [4]. For the same compound, the results for the inhibition in assay [2] and in assay [3] were 19% and -1%, respectively. In addition, the outcome in assay [5], in assay [6], in assay [7] and in assay [8] was inactive.

These data come from PubChem BioAssay.
